# PubChem BioAssay (NCATS)
# Results filed as inconclusive are left out. Calls of active or inactive are those of the source. Unless noted, calls follow the shape of the dose curve; as a rule, active = well fitted curve in the direction sought with a large enough effect; inconclusive = small, poorly fitted or top-dose-only effect, or another doubt; inactive = no such curve, though single readings can be large; an effect the other way counts as inactive or inconclusive.
# Key:
# [1] = target: Lysosomal acid glucosylceramidase (Homo sapiens) (UniProt P04062); assay: Glucocerebrosidase-p2 (AID 348; in the data active = potency below about 10 µM; also: potency is read from the fitted curve at half-maximal effect); settings: purified GBA, blue fluorogenic substrate, 40 min
# Chain of Lysosomal acid glucosylceramidase (Homo sapiens) (P04062 whole entry, looked up): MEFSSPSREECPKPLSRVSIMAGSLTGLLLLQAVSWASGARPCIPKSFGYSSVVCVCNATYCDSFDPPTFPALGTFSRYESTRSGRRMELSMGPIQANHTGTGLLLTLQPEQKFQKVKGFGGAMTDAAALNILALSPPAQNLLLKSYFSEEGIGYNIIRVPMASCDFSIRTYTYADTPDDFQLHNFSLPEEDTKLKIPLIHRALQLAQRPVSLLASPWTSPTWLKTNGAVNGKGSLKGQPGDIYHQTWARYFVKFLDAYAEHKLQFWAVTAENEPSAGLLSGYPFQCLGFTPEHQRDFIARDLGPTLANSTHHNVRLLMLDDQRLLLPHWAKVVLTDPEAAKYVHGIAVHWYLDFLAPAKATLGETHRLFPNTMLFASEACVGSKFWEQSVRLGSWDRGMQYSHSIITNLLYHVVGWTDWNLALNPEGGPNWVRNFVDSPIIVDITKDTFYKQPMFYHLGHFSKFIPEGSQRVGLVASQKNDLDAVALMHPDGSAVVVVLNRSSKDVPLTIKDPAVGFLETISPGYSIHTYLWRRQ
# Summary of the method: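 Compounds titrated from 0.6 nM upwards against 0.2 nM enzyme in pH 5.9 citric acid/KH2PO4, taurocholate, tween-20; blue fluorogenic substrate 80 uM, 40 min room temperature, stopped and read Ex 365/Em 440 for AC50.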
# [2] = AP1 Signaling Pathway (AID 357; active = well fitted curve in either direction with a large enough effect, not every such curve was filed as active;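 also: ME-180 reporter cells stimulated with EGF at its EC50 level; % is scaled to controls: 0 for no effect and ±100 for the full control effect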); settings: ME-180 AP-1-bla reporter, EGF-induced, beta-lactamase ratio, 5 h; at 7.69 µM (top of the series) unless noted
# Summary of the method: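 In this screen, ME-180 cells in Opti-MEM with 0.5% dialyzed FBS received EC50 EGF and compound titrations for 5 h. AP-1 reporter beta-lactamase was detected via CCF4 ratio, giving AC50 for positive and negative modulators.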
# [3] = target: Cytochrome P450 1A2 (Homo sapiens) (UniProt P05177); assay: p450-cyp1a2 (AID 410; calls by dose curve; also: potency is read from the fitted curve at half-maximal effect;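 as to activity change, negative = inhibition: -100% = full effect of reference inhibitor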); settings: recombinant CYP1A2, luciferin-ME demethylation, luminescence; series mostly up to 57 µM
# Chain of Cytochrome P450 1A2 (Homo sapiens) (P05177 whole entry, looked up): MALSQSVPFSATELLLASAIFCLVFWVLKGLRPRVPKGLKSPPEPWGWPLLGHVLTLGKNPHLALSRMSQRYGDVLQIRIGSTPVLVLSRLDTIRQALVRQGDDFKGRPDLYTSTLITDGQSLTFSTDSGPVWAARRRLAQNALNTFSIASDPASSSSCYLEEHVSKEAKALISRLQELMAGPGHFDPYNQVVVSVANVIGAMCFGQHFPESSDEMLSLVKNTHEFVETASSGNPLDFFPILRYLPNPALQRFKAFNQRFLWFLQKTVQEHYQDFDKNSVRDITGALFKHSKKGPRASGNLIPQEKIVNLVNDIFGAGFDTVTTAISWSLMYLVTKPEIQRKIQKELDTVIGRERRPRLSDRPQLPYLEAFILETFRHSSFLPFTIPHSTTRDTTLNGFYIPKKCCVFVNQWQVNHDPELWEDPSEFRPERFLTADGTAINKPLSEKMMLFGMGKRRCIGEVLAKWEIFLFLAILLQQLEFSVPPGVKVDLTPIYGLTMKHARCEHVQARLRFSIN
# Summary of the method: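 20nM CYP1A2 with 100uM Luciferin-ME (at Km) in 100mM KPO4; compound preincubated 10 min, NADPH regeneration added, 60 min at room temperature. Luciferin quantified by luminescence after detection reagent; normalized to 57 uM furafylline.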
# [4] = Stat Signaling Pathway (AID 446; active = well fitted curve in either direction with a large enough effect, not every such curve was filed as active;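 also: ME-180 cervical cancer cells given 40 pM IL-6 alongside compound; SIE-controlled beta-lactamase reporter measured as 460/530 nm FRET emission ratio; % is scaled to controls: 0 for no effect and ±100 for the full control effect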); settings: ME-180 SIE beta-lactamase reporter, IL-6 stimulated, 5 h; at 7.69 µM (top of the series) unless noted
# Summary of the method: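 ME-180 cells carrying a SIE-driven beta-lactamase reporter are stimulated with 40 pM IL-6 for 5 h at 37C in the presence of compound. The 460/530 nm FRET substrate ratio is read after 2.5 h at RT. Data are normalised to 300 pM IL-6 and to 125 nM JAK inhibitor controls.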
# [5] = target: Glucocorticoid receptor (Homo sapiens) (UniProt P04150); assay: GR-GFP Redistribution (AID 450;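 active = compounds whose dose series gives a full or clear partial fitted curve of increased nuclear translocation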; also: potency is read from the fitted curve at half-maximal effect); settings: U2OS GR-GFP nuclear translocation, laser cytometry, 2 h
# Chain of Glucocorticoid receptor (Homo sapiens) (P04150 whole entry, looked up, the tested form may be a part): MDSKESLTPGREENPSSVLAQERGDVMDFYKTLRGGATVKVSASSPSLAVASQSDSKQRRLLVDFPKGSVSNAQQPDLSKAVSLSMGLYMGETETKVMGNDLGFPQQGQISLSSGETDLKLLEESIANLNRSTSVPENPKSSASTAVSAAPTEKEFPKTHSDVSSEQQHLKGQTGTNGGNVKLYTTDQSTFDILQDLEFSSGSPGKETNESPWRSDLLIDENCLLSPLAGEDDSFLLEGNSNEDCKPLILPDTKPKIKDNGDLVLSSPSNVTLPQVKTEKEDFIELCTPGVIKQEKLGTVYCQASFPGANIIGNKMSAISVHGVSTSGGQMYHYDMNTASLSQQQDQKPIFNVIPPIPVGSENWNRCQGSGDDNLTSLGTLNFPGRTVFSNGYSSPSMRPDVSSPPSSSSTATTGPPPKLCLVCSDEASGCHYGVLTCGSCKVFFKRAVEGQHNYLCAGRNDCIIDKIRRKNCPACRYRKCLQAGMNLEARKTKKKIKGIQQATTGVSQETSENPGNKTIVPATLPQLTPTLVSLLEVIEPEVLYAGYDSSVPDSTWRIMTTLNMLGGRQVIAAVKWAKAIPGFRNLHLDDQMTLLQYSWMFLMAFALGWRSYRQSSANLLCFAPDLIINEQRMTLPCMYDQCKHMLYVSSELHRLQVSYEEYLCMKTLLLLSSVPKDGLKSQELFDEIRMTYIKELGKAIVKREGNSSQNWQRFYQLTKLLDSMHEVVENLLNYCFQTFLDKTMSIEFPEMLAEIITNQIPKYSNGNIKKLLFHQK
# [6] = target: Glucocorticoid receptor (Homo sapiens) (UniProt P04150); assay: GR-EFC Redistribution (AID 451; calls by dose curve; also: potency is read from the fitted curve at half-maximal effect); settings: CHO-K1 GR-EFC translocation, beta-gal luminescence, 2 h
# Summary of the method: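 CHO-K1 cells expressing nuclear EA and GR-ED fragments of b-gal; compounds titrated up to 46 uM final, 2 h at 37 C. GR nuclear translocation read as complemented b-gal luminescence after 1 h RT detection.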
# [7] = target: Mitogen-activated protein kinase 10 (Mus musculus) (UniProt Q61831); assay: JNK3 AlphaScreen Assay (AID 530; active = well fitted curve in either direction with a large enough effect, not every such curve was filed as active;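 also: kinase came from lysate of stimulated human HepG2 cells; signal reports phosphorylation of biotinylated GST-cJun 1-79 at Ser73 with 10 µM ATP; % is scaled to controls: 0 for no effect and ±100 for the full control effect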); settings: JNK3 lysate, c-Jun phosphorylation; series mostly up to 57.1 µM
# Summary of the method: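 Pre-activated (IL-1β/TNFα) JNK3 in HepG2 lysates phosphorylates biotin-GST-cJun(1-79), 10 uM ATP; anti-phospho-cJun(Ser73) AlphaScreen read at room temperature, pH 7.6 Tris buffer. Compounds pre-incubated 15 min as titrations.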
# [8] = target: 3',5'-cyclic-AMP phosphodiesterase 4B (Homo sapiens) (UniProt Q07343); assay: qHTS Assay for Inhibitors of PDE-IV (AID 607; active = well fitted activation curve with a large enough effect in the main read-out, with a control signal flat, not every such curve was filed as active; also: % of control where 0% means no effect); settings: HEK293 ACTOne CNG channel cells, membrane potential fluorescence; series mostly up to 22.9 µM
# Chain of 3',5'-cyclic-AMP phosphodiesterase 4B (Homo sapiens) (Q07343 whole entry, looked up): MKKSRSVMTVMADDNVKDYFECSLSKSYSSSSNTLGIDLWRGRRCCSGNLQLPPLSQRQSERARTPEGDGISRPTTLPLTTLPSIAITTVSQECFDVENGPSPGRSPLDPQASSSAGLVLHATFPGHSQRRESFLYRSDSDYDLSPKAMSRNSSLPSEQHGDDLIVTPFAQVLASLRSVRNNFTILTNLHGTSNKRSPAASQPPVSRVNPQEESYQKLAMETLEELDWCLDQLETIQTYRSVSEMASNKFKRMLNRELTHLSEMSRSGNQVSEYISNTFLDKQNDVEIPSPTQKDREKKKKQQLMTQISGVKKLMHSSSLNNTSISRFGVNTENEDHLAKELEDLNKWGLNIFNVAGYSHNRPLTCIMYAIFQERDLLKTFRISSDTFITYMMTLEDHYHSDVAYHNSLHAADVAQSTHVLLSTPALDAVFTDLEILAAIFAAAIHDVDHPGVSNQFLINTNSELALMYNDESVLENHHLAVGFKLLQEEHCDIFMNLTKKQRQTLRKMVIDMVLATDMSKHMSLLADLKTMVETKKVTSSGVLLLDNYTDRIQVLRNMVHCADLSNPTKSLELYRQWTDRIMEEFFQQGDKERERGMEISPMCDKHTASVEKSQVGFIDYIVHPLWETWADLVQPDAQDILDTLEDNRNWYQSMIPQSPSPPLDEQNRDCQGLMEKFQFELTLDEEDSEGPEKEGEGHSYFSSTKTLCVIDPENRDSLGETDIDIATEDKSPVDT
# Summary of the method: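 HEK293 ACTOne cells with CNG channel (1000/well), endogenous PDE4; membrane potential dye, compounds up to 22.9 uM final. Fluorescence Ex 535/Em 590; RO 20-1724 (100 uM final) as reference.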
# [9] = target: Cytochrome P450 3A4 (Homo sapiens) (UniProt P08684); assay: qHTS Assay for Inhibitors and Substrates of Cytochrome P450 3A4 (AID 884); settings: recombinant CYP3A4, Luciferin-PPXE luminescence; series mostly up to 57.1 µM; also: nearly all actives have a fitted effect of over 50% in size; also: potency is read from the fitted curve at half-maximal effect
# Chain of Cytochrome P450 3A4 (Homo sapiens) (P08684 whole entry, looked up): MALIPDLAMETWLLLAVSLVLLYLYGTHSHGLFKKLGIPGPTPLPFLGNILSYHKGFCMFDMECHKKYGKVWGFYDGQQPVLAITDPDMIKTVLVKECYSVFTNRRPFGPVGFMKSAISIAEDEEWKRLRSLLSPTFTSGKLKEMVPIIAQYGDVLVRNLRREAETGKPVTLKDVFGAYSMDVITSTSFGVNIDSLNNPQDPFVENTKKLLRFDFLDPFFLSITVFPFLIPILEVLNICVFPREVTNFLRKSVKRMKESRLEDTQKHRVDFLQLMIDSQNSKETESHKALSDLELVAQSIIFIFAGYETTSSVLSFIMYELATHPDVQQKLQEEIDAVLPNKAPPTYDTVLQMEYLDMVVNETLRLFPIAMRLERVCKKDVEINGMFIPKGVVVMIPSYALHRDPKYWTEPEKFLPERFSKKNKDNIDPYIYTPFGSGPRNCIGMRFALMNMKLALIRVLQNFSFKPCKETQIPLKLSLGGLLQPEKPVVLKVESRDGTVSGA
# Summary of the method: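 20 nM human CYP3A4 with 25 uM Luciferin-PPXE (at KM) in 200 mM KPO4, preincubated 10 min with compound; NADPH regeneration started a 60 min RT reaction. Luciferin detected by luminescence, normalized to 57 uM ketoconazole as full inhibition.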
# [10] = target: Cytochrome P450 3A4 (Homo sapiens) (UniProt P08684); assay: qHTS Assay for Activators of Cytochrome P450 3A4 (AID 885); settings: recombinant CYP3A4, Luciferin-PPXE luminescence, 60 min; series mostly up to 57.1 µM; also: nearly all actives have a fitted effect of over 65% in size
# Summary of the method: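 Human CYP3A4 (20 nM) with Luciferin-PPXE at 25 uM (its KM) in 200 mM KPO4; 10 min compound preincubation, then NADPH regeneration and 60 min reaction at RT. Luciferin read by luminescence; normalized to 57 uM ketoconazole full inhibition.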
# [11] = target: Cytochrome P450 2D6 (Homo sapiens) (UniProt P10635); assay: qHTS Assay for Inhibitors and Substrates of Cytochrome P450 2D6 (AID 891); settings: recombinant CYP2D6, luciferin-ME EGE luminescence; series mostly up to 57.1 µM; also: potency is read from the fitted curve at half-maximal effect; nearly all actives have a fitted effect of over 60% in size
# Chain of Cytochrome P450 2D6 (Homo sapiens) (P10635 whole entry, looked up): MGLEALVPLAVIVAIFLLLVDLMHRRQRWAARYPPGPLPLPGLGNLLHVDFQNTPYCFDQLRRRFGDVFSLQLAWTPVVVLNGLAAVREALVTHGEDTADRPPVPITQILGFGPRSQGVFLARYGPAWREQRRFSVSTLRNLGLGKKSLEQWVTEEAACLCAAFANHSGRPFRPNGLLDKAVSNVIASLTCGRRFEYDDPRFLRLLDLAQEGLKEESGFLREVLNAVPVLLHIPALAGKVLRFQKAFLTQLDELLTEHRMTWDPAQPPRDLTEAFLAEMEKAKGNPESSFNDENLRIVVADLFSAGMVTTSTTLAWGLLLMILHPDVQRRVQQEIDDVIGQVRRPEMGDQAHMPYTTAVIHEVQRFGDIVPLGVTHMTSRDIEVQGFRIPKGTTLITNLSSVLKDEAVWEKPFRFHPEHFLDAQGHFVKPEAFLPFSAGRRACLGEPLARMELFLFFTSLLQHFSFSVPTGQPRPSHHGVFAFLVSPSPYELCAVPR
# Summary of the method: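 Human CYP2D6 (5 nM) with 30 uM Luciferin-ME EGE (at Km) in 100 mM KPO4, compound preincubated 10 min, then NADPH regeneration system for 60 min at room temperature. Luciferin read by luminescence; normalized to 1.43 uM quinidine.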
# [12] = Confirmation and Secondary Assay for Modulators of Hemoglobin Beta Chain Splicing at IVS2 705 locus (AID 930); settings: HeLa EGFP-705 splicing reporter, GFP fluorescence, 48 h; series mostly up to 38.3 µM;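 also: HeLa cells stably expressing the EGFP-705 splicing reporter; % of control where 0% means no effect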
# Summary of the method: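 HeLa cells stably carrying EGFP interrupted by mutant beta-globin IVS2-705 intron (CMV-driven) were seeded at 500 cells/well, treated next day with compound for 2 days at 37C; corrected splicing restores EGFP, read as total peak GFP intensity per well.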
# [13] = qHTS Assay for Lipid Storage Modulators (AID 1519; calls by dose curve); settings: Drosophila S3 cells, BODIPY lipid droplet/cell ratio, laser cytometry, cells loaded with oleic acid; for activity change, negative = inhibition: at 57.5 µM (top of the series)
# Summary of the method: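 Cells seeded at 5,000 per well were treated with compounds over a concentration series and loaded with oleic acid (400 uM, as added). Lipid droplet fluorescence (488 nm excitation, 500-530 nm channel) was read by laser-scanning cytometry and normalized to 20 uM Triacsin C.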
# [14] = target: Ubiquitin carboxyl-terminal hydrolase 1 (Homo sapiens) (UniProt O94782); assay: Inhibitors of USP1/UAF1: Pilot qHTS (AID 504865); settings: purified USP1/UAF1, Ub-rhodamine cleavage fluorescence; series mostly up to 54.9 µM;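 also: rhodamine fluorescence freed from ubiquitin-rhodamine substrate followed over time; top concentration of the series differs between compounds; % is scaled to controls: 0 for no effect and ±100 for the full control effect; nearly all actives have a fitted effect of over 35% in size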
# Chain of Ubiquitin carboxyl-terminal hydrolase 1 (Homo sapiens) (O94782 whole entry, looked up): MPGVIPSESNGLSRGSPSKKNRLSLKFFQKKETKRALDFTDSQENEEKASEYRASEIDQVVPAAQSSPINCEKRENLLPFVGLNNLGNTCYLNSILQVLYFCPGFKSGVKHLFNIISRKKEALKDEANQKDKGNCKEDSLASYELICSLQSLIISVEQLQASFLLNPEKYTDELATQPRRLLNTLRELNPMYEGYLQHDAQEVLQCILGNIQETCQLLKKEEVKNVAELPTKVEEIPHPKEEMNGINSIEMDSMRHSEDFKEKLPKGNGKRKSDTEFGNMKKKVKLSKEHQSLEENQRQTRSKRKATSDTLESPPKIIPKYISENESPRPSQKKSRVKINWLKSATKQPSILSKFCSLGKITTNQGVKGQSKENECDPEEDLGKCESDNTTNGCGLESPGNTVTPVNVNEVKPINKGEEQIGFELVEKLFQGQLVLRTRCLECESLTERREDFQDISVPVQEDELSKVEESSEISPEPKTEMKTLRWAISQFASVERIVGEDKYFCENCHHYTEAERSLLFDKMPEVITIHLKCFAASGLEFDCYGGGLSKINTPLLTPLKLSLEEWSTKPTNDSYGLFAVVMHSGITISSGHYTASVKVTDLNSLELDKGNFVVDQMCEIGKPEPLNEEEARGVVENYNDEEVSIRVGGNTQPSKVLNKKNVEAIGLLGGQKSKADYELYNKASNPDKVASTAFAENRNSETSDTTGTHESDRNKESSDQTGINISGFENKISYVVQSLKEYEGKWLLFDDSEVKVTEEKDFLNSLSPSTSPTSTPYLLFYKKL
# Summary of the method: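 Deubiquitinase activity followed as kinetic rhodamine fluorescence release from 150 nM Ub-Rho. 1 nM USP1/UAF1 with compound, after 15 min room-temperature preincubation, in HEPES pH 7.8 buffer containing TCEP, EDTA, BSA and Tween-20.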
# [15] = Primary qHTS for small molecule stabilizers of the endoplasmic reticulum resident proteome: Secreted ER Calcium Modulated Protein (SERCaMP) assay (AID 1508630); settings: SH-SY5Y GLuc-SERCaMP (Gaussia luciferase released on ER calcium loss) secretion, thapsigargin, luminescence; series mostly up to 38.4 µM; also: % is scaled to controls: 0 for no effect and ±100 for the full control effect
# Summary of the method: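 GLuc-SERCaMP-expressing SH-SY5Y cells, pretreated 16 h with compound, are challenged with thapsigargin to empty ER calcium stores; after 4 h, coelenterazine is added directly to the medium and luminescence is imaged.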
# [16] = Confirmation and Secondary Assay for Modulators of Hemoglobin Beta Chain Splicing at IVS2 654 locus (AID 910); settings: HeLa EGFP-654 splicing reporter, GFP fluorescence, 48 h; series mostly up to 38.3 µM;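 also: HeLa cells stably carrying EGFP split by mutant beta-globin IVS2-654 intron; % of control where 0% means no effect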
# Summary of the method: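 HeLa cells stably expressing EGFP interrupted by β-globin IVS2-654 intron, seeded overnight in Opti-MEM/2% FCS, then treated 2 days at 37 °C. Restored splicing read as total peak GFP intensity per well by laser scanning cytometry (488 nm excitation, 500–520 nm emission); 500 nM antisense PNA as control.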
# [17] = target: Cytochrome P450 2C9 (Homo sapiens) (UniProt P11712); assay: qHTS Assay for Inhibitors and Substrates of Cytochrome P450 2C9 (AID 883); settings: recombinant CYP2C9, luciferin-H luminescence, 60 min; series mostly up to 57.1 µM; also: potency is read from the fitted curve at half-maximal effect; nearly all actives have a fitted effect of over 60% in size
# Chain of Cytochrome P450 2C9 (Homo sapiens) (P11712 whole entry, looked up): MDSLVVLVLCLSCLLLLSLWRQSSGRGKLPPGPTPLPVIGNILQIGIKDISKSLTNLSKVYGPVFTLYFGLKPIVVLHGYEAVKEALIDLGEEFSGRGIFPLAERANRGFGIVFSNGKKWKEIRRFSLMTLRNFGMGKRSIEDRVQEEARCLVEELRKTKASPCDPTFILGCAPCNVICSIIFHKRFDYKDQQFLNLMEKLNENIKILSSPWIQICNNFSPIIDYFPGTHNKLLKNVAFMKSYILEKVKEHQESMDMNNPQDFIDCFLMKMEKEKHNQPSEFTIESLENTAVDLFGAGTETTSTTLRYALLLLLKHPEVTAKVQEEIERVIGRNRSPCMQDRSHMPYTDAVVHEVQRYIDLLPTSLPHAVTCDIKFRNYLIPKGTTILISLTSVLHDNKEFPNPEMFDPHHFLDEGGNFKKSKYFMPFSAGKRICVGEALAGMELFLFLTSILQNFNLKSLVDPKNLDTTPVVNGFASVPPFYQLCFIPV
# Summary of the method: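 Human CYP2C9 (10nM) with Luciferin-H at 100uM (its KM) in 25mM KPO4; compound preincubated 10 min at 37C, then NADPH regeneration for 60 min at 37C. Luciferin read by luminescence after detection reagent; normalized to 57uM sulphaphenazole as full inhibition.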
# [18] = qHTS Assay for Identification of Small Molecule Agonists for Hypoxia Response Element Signaling Pathway (AID 914; active = well fitted activation curve with a large enough effect in the signal ratio, with a control signal flat, not every such curve was filed as active; the % refers to the signal ratio; also: % of control where 0% means no effect); settings: ME-180 HRE-bla reporter, beta-lactamase ratio, CoCl2, 17 h; activation: stronger effect = higher value
# Summary of the method: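 ME-180 cells carrying an HRE-driven beta-lactamase reporter were treated with compounds in a titration series plus an EC50 level of CoCl2 for 17 h at 37 degrees Celsius; CCF4 readout as the 460nm/530nm ratio gave AC50 values.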
# [19] = measured here: cell count channel max response
# [20] = measured here: lipid channel max response
Compound,Potency [1],"activity change, negative = inhibition [2]",Potency [3],"activity, negative = inhibition [4]",Potency [5],Potency [6],Potency [7],Potency [8],Potency [9],Potency [10],Potency [11],outcome [12],"activity change, negative = inhibition [13]","max response [13, 19] [%]","max response [13, 20] [%]",Potency [14],outcome [15],Potency [16],Potency [17],activation [18]
CN(C)c1ccc(-c2nc(NCc3cccnc3)c3ccccc3n2)cc1,9.34 µM (active),-8.92% (inactive),1.58 µM (active),19.7% (inactive),> 46 µM (inactive),> 46 µM (inactive),inactive,inactive,2 µM (active),inactive,7.94 µM (active),inactive,8.26% (inactive),-14.2,-5.05,inactive,inactive,,,
CN(C)c1ccc(-c2cncnc2NCc2ccccc2)cc1,> 11.4 µM (inactive),-0.796% (inactive),1 µM (active),-2.24% (inactive),> 46 µM (inactive),> 46 µM (inactive),,,inactive,,,inactive,9.86% (inactive),-3.1,16.1,,inactive,inactive,,
N#Cc1cccc(NC(=O)N2CCCC3(CCN(C(=O)c4ccco4)CC3)C2)c1,> 11.4 µM (inactive),-14.7% (inactive),15.8 µM (active),-1.77% (inactive),,> 46 µM (inactive),inactive,inactive,5.01 µM (active),inactive,,,7.75% (inactive),5.8,16.6,,inactive,,3.98 µM (active),
O=C(Oc1ccccc1)N1CCC2(CC1)CCN(c1ccncc1)CC2,> 11.4 µM (inactive),9.96% (inactive),inactive,16.5% (inactive),,> 46 µM (inactive),inactive,inactive,,,,,1.8% (inactive),-5.74,-3.08,,inactive,,,
O=C(c1ccncc1)N1CCC2(CCCN(Cc3ccncc3)C2)CC1,> 11.4 µM (inactive),-5.21% (inactive),6.31 µM (active),4.83% (inactive),,> 46 µM (inactive),inactive,inactive,5.01 µM (active),inactive,6.31 µM (active),,2.08% (inactive),1.67,8.27,,inactive,,5.01 µM (active),2.4% (inactive)
COCC(=O)N1CCC2(CCCN(Cc3ccccc3)C2)CC1,> 11.4 µM (inactive),-19.3% (inactive),inactive,0.327% (inactive),,> 46 µM (inactive),inactive,inactive,,,,,2.23% (inactive),22.3,27.9,,inactive,,,
c1ccc(C(c2ccccc2)N2CC[C@@]3(CCCNC3)C2)cc1,> 11.4 µM (inactive),0.329% (inactive),inactive,8.51% (inactive),,> 46 µM (inactive),inactive,inactive,7.94 µM (active),inactive,,,-9.5% (inactive),4.5,-6.03,,inactive,,,
